Measured values published in PubChem BioAssay AID868 (SRMLSC, 2007).
Hit rate of the full screen: of about 190,000 compounds, about 3,500 (1.8%) were called active. The sample holds actives, similar compounds and a random draw of the others, so the mix is not that of the screen.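 How the source made its calls: active means inhibition above a set limit, 3 SD over mean compound inhibition (cut at about 8.4% in these data); inactive means the rest.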

Assay: RAM signaling blockers in budding yeast – dse1pr::URA3 reporter, 5-FOA selection, primary screen (AID 868);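 further: 0% = DMSO-only wells with no growth and 100% = 10 µM 1-NA-PP1 full growth; inhibition rescues growth on 5-FOA so higher OD means more RAM inhibition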
Settings: S. cerevisiae dse1pr::URA3 reporter, 5-FOA growth OD615, 2 d; at 50 µM; active compounds read high; analog-sensitive cbk1-as2 kinase mutant strain

inhibition, inactive:
COC(=O)CCSc1nccn1Cc1ccccc1 3.09%
COc1ccc2c(c1)CCC/C2=N\OC(=O)c1ccccc1F 0%
CCCCN(C)c1ccc([N+](=O)[O-])cc1 -1.26%
Cc1nn(C)c(C(=O)NNC(=S)NC2CCCCC2)c1Cl 0.28%
COc1cc(OC)cc(-c2nc3nc(C)c(CCC(=O)NCc4ccco4)c(C)n3n2)c1 5.8%
Cc1ccc(S(=O)(=O)Nc2nc(C)cc(-n3nc(C)cc3C)n2)cc1 2.7%
C/C(=N\Nc1nc(N2CCOCC2)nc(N2CCOCC2)n1)c1ccc([N+](=O)[O-])cc1 1.78%
COc1ccc(-c2nnc(SC(C)C#N)o2)cc1 (configuration not stated) -0.45%
Cc1nccn1CCCNC(=O)CC1C(=O)NCCN1Cc1ccc(Cl)c(F)c1 (configuration not stated) -1.07%
O=[N+]([O-])c1cccc(Nc2c3ccccc3nc3ccccc23)c1 0.27%
O=C(COC(=O)c1cc2c(s1)CCCC2)NCc1ccccc1Cl 4.18%
COc1ccc(C2CC(c3cccs3)=NN2c2ccc(F)cc2)cc1OC (configuration not stated) 2.78%
C=CCN(c1ccc(C(=O)Nc2cc(C)cc(C)c2)cc1)S(C)(=O)=O 1.58%
COC(=O)c1ccccc1NC(=O)Cn1nc(C(F)(F)F)c2c1CCC2 5.65%
Cc1ccc(NC(=O)c2csc3c2CCCC3)cc1 0.75%
COCCNC(=S)N1CCC(NC(=O)C23CC4CC(CC(C4)C2)C3)CC1 -0.25%
Cc1ccc(-c2csc3nnc(SCC(=O)NCc4ccco4)n23)cc1 0.13%
CC12CN(NC(=O)c3ccc(Cl)cc3)C3(C#N)CC1CCC23C (configuration not stated) -0.13%
CCOc1cc(/C=C2/C(=N)N3OC(C)=CC3=NC2=O)ccc1OC 4.09%
CC(=O)Oc1c(C(=O)c2nnc(C)o2)c(=O)n(Cc2ccccc2)c2ccccc12 1.56%
O=S(=O)(c1ccc2c(c1)OCCO2)N1CCc2ccccc21 2.45%
CCOC(=O)c1cnc(-c2ccccc2)nc1Oc1ccc(C)cc1 6.51%
O=C1OC(OC(=O)c2ccccc2Br)C(N2CCOCC2)=C1Cl (configuration not stated) 1.63%
CCOC(=O)c1cnc(-n2nc(C)cc2C)nc1-n1nc(C)cc1C 1.58%
Cc1c(CN2CCC(C)CC2)c(=O)n(-c2ccccc2)n1C 0.66%
Cc1cccc(/C(N)=N/OC(=O)c2ccccc2Cl)c1 -0.84%
NS(=O)(=O)c1ccc(NC(=O)COC(=O)CCc2c[nH]c3ccccc23)cc1 1.13%
Cc1ccc(Cl)cc1NC(=O)COC(=O)CC(C)(C)C -1.53%
O=C(c1ccncc1)c1ccc([N+](=O)[O-])cc1 0.73%
CN1CCN(c2ccc(S(=O)(=O)N3CCCCC3)cc2NC(=O)Cc2ccccc2F)CC1 1.32%
COc1ccccc1NC(=O)/C=C/C(=O)O 2.02%
CC1CCN(c2ccc([N+](=O)[O-])cc2C(N)=O)CC1 1.09%
O=C(CN1CCN(S(=O)(=O)c2ccc(Br)cc2)CC1)Nc1ccccc1C(=O)c1ccccc1 3.25%
COc1cccc(-c2nc3cc(C)ccc3o2)c1 2.42%
O=C(N/N=C/c1ccc([N+](=O)[O-])cc1)C(=O)N1CCCC1 1.52%
COc1cccc(CC2(CO)CCCN(CC3=Cc4cc(OC)ccc4OC3)C2)c1 (configuration not stated) 0.13%
Cc1cc(C)c(NC(=S)N2CCCC2C(=O)O)c(C)c1 (configuration not stated) -0.25%
Cn1cc(/C=C/C(=O)N2CCCC(C(=O)c3ccc(C(F)(F)F)cc3)C2)cn1 (configuration not stated) -1.92%
CC1=C(C(=O)Nc2ccccc2)C(c2ccco2)C(C#N)=C(SCC(N)=O)N1 (configuration not stated) -0.14%
Cc1ccc(-n2nc(C)c(/C=N/NC(=O)c3cccs3)c2Cl)cc1 5.29%
COc1ccc(C2OCC3(CO2)SC(=O)NC3=O)cc1OC (configuration not stated) 0.64%
COc1ccc(-c2noc(CSc3ccc(C)cc3)n2)cc1 2.24%
Cc1ccc(-c2csc(NC(=O)c3cccs3)n2)cc1 3.07%
CSC1=N/C(=C\c2ccc3c(c2)OCO3)C(=O)S1 5.69%
COc1ccc(/C=C2/C(=O)OCc3cc(OC)c(OC)cc32)c(OC)c1 7.31%
O=C(CN1CCOCC1)Nc1c(Cl)cc(Cl)cc1Cl -0.37%
C=CCn1c(CCc2ccc(OC(C)C)cc2)n[nH]c1=S -0.6%
N#Cc1ccc(-c2nc3cc(C#N)c(C#N)cc3nc2-c2ccccc2)cc1C#N 1.25%
COC(=O)c1ccc(NC(=S)Nc2cccc(C)n2)cc1 3.21%
CCC1(C)Cc2c(sc3nc(SC)nc(N)c23)CO1 (configuration not stated) 1.97%
COc1ccc(NC(=O)C2CCCN(S(=O)(=O)c3cccc4cccnc34)C2)cc1OC (configuration not stated) -0.46%
CCn1cc(C(=O)N/N=C(/C)c2ccc(F)cc2)c(=O)c2cc(F)c(N3CCCC3)cc21 0.79%
Cc1c(C=O)c2ccccc2n1CC(=O)O 0%
O=C(COC(=O)CSc1nnc(-c2ccc(Cl)cc2)o1)Nc1cc(Cl)cc(Cl)c1 2.39%
COc1ccnc(Oc2ccccc2)n1 2.23%
Cc1ccc(S(=O)(=O)NC(C)C(=O)Nc2ccccc2C(=O)N2CCCC2)cc1 (configuration not stated) 0.67%
Cc1ccc(SCC(=O)Nc2ccc3c(c2)OCCO3)cc1 0.6%
CCOC(=O)c1sc2nc(CSc3ccccc3)[nH]c(=O)c2c1C 2.26%
CCOC(=O)c1cc2occc2n1CC(=O)NC1CCC(C)CC1 (configuration not stated) 1.74%
Cc1ccsc1C1C(C#N)=C(N)OC2=C1C(=O)CC(C)(C)C2 (configuration not stated) 1.24%
Cc1nn(-c2ccccc2)c(C)c1/C=N/NC(=O)CSc1nc2ccccc2c(=O)n1-c1ccccc1 2.56%
CCOc1ccc2cc(C#N)c(SCC(=O)OC)nc2c1 1.88%
Cc1ccc(N2C(=O)C3CC3C2=O)cc1 (configuration not stated) 0%
Cc1ccc(CN2CCC(N3CCC(C(=O)NCC4CCCO4)CC3)CC2)o1 (configuration not stated) 1.95%
O=C(/C=C/c1ccccc1)c1ccccc1O -0.67%
CC(=O)Nc1ccc(Nc2nc3c(S(=O)(=O)c4ccc(C)c(C)c4)nnn3c3ccccc23)cc1 7.93%
COc1cc(C(=O)NNC(=O)c2ccc(S(=O)(=O)N3CCCCC3)cc2)cc(OC)c1OC 3.63%
O=C(OCN1C(=O)c2ccccc2C1=O)/C(=C\c1ccco1)NC(=O)c1ccccc1 1.22%
Cc1cc(C)n2nc(C(=O)N(C)C(c3ccccc3)c3ccccc3)nc2n1 2.14%
CC1Cc2ccccc2N1S(=O)(=O)c1c(N)n(C)c(=O)n(C)c1=O (configuration not stated) -1.31%
CCOC(=O)C/C(C)=N\Nc1ccc([N+](=O)[O-])cc1[N+](=O)[O-] 0%
COc1ccc(OC)c(CNC(=O)c2cc(=O)[nH]c3ccc(S(=O)(=O)N4CCCC4)cc23)c1 2.57%
Cc1ccc2[nH]c(=O)c(CN(CC3COCCO3)C(=O)Nc3ccccc3C)cc2c1 (configuration not stated) 0.63%

inhibition, active:
O=C(CCC(=O)OCc1cccc(C(=O)Oc2ccccc2)c1)Nc1cccc2ccccc12 15.2%
COc1cc2ccccc2cc1C(=O)Nc1ccc(S(=O)(=O)Nc2cc(C)on2)cc1 9.69%
CC(=O)c1c(Nc2ccccc2)sc(C(=O)c2ccccc2)c1C 13.4%
CCCC(C(=O)n1nc(C)cc1C)C(NS(=O)(=O)c1ccc(C)cc1)c1ccccc1 (configuration not stated) 11.7%
CCOC(=O)CSc1nc2c(sc(=S)n2CCc2ccccc2)c(=O)n1Cc1ccco1 10.1%
CCN(CC)S(=O)(=O)c1ccc(N(C)Cc2ccc(C(F)(F)F)cc2)nc1 11.1%
COc1ccc(/C=C2/SC(=O)N(CCCCCC(=O)Nc3ccccc3C(=O)O)C2=S)cc1 9.16%
Cc1ccc(NC(=O)COc2ccc(-n3ccnc3)cc2)cc1Cl 19.6%
N#Cc1nc(Cc2cccc3ccccc23)oc1NCc1ccc2c(c1)OCO2 11%
O=C(COC(=O)CCCNC(=O)c1ccc(Cl)cc1)Nc1cc(Cl)ccc1Cl 14.2%
Cc1cc(C)cc(NS(=O)(=O)c2ccc(Oc3ncc(C(F)(F)F)cc3Cl)cc2)c1 10.7%
CSc1ccccc1-c1nnc(-c2ccc(Cl)cc2)o1 15.5%
Cc1ccccc1CSCCNC(=O)c1ccc(N(C)S(=O)(=O)c2ccccc2)cc1 14.2%
COC(=O)c1ccccc1Sc1c(/C=N/OCc2ccc(Cl)cc2)c(C(F)(F)F)nn1C 8.63%
CCC/C=C(\CCC)C(NC(=O)Cc1ccccc1)c1ccc(C(=O)OC)cc1 (configuration not stated) 8.71%
CCCCn1ccnc1C(=O)c1cccc(S(=O)(=O)N2c3ccccc3CC2C)c1 (configuration not stated) 11.4%
O=C1/C(=C/c2ccc3c(c2)OCO3)CCC/C1=C\c1ccc2c(c1)OCO2 11.6%
CCCSc1nc2c(c(=O)n(C)c(=O)n2C)n1Cc1ccc(C)cc1 8.43%
C/C(=C\c1ccco1)C1Nc2cccc3cccc(c23)N1 8.69%
